Source: PubChem (National Center for Advancing Translational Sciences (NCATS))
This is one part of a sample in which hits are shown more often than they occur.
ERG-DNA inh – blocks human ERG Ets domain binding to DNA. P11308. fluorescence polarization, His-ERG Ets domain / labelled DNA. Potency, µM (titrated, usually from 76.9 µM), for inactives: at the highest dose FP activity, negative = inhibition, actives largely listed as inhibitors. 370,000 compounds, 0.028% hits. AID 624246; active = well fitted inhibition curve with a large enough effect in the polarisation, with a control signal flat; inconclusive = small, poorly fitted or top-dose-only effect, or effect the other way, or a change in a side signal; inactive = no such curve, though single readings can be large or run the other way; the % refers to the polarisation;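 also: polarization taken with two DNA probes labelled with fluorescein and Texas red; potency is read from the fitted curve at half-maximal effect; % of control where 0% means no effect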
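His-tagged ERG Ets domain (1 uM in the protein solution; 300mM KCl, 50mM Tris-HCl, 1mM EDTA, 1mM DTT, pH 7.5) received compound, then a probe mix of 5 nM fluorescein-DNA and 100nM Texas-615-DNA. Fluorescence polarization was read for both dyes.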
RORgamma inh – ROR gamma (mouse) transcription inhibition | Drosophila S2 Gal4-RORgamma UAS-luciferase reporter, 20 h | Potency, µM (series often up to 53.6 µM), inactives show at the top dose activity change, negative = inhibition, most hits filed as inhibitors | 310,000 compounds, 5.4% hits | AID 2551; also: potency is read from the fitted curve at half-maximal effect; % is scaled to controls: 0 for no effect and ±100 for the full control effect; nearly all actives have a fitted effect of over 60% in size
Target sequence (P51450 whole entry, looked up, the tested form may be a part): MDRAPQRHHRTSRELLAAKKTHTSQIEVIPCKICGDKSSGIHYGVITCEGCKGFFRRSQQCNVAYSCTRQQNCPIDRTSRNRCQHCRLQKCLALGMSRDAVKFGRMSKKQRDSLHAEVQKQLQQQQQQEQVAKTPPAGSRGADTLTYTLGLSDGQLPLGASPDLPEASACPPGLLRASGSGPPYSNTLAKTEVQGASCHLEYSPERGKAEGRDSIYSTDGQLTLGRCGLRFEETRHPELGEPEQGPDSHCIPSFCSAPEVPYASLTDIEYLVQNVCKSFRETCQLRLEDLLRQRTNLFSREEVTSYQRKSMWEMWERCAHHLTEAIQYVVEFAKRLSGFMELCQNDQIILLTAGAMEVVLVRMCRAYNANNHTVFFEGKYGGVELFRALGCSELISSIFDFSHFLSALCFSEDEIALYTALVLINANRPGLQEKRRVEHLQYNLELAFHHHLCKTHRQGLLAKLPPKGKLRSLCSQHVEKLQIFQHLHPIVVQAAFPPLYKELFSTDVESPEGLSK
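Luciferase reporter read in Schneider cells carrying Gal4-RORγ (mouse) and UAS-Photinus luciferase; cells given compound 1 h before 700 uM copper sulfate induction, then incubated 20 h at ambient temperature.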
VP16 counter – counter-screen for ROR gamma inhibitors: Gal4-VP16 reporter | Drosophila S2 Gal4-VP16 UAS-luciferase, luminescence, 20 h | AID 2546 | Potency, µM (series often up to 53.6 µM), inactives show top-dose activity, negative = inhibition, actives largely listed as inhibitors | 310,000 compounds, 3.5% hits;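 also: Gal4-VP16 expression switched on by copper sulfate through the metallothionein promoter; potency is read from the fitted curve at half-maximal effect; % is scaled to controls: 0 for no effect and ±100 for the full control effect; nearly all actives have a fitted effect of over 50% in size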
Giardia kill – Giardia lamblia killing. Giardia lamblia trophozoite viability. activity change, % at 7.66 µM, hits read low. 340,000 compounds, 0.15% hits. AID 540267; in the data active = activity change below about -80%; inconclusive = between about -30% and that limit;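 also: parasites exposed to compound for two days anaerobically before the ATP read; % is scaled to controls: 0 for no effect and ±100 for the full control effect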
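Luminescence from cellular ATP indicates surviving trophozoites (100 cells/well) following 48 hrs anaerobic compound treatment at 37 deg C; signal develops 15-30 min at room temperature.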
Integrin act MD – activates integrin-mediated alleviation for muscular dystrophy; alpha7betagal myoblasts, beta-gal FDG fluorescence, 48 h; Potency, µM (doses to about 38.3 µM), for the others: top-dose activation, usual class: activators; 350,000 compounds, 0.064% hits;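 also: potency is read from the fitted curve at half-maximal effect; 100% = response of the positive control SU9516; nearly all actives have a fitted effect of over 60% in size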
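alpha7betagal+/- myoblasts (passage 13, 250/well) treated 48 h at 37C with compounds at 1:260 dilution of DMSO stock. Lysed, then beta-galactosidase activity read as FDG fluorescence (ex 480/em 540) after 30 min, with pre-read for autofluorescence.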
Active calls of the source: *; u = inconclusive; x = no result shown; [ ] = another dose, or the depositor's remark. Unless noted, calls follow the shape of the dose curve; as a rule, active = well fitted curve in the direction sought with a large enough effect; inconclusive = small, poorly fitted or top-dose-only effect, or another doubt; inactive = no such curve, though single readings can be large; an effect the other way counts as inactive or inconclusive.

SMILES | ERG-DNA inh | RORgamma inh | VP16 counter | Giardia kill | Integrin act MD
Fc1ccccc1-c1csc(=Nc2cccnc2)n1CC1CCCO1 (centres undefined) | -5.6% | u | 7.08µM* | 6.7 | 11.1%
COc1ccc(-c2noc(CCC(=O)Nc3cccc(C)c3)n2)cc1 | -12.4% | 0.282µM* | u | 11.9 | -0.4%
CCc1cccc(CC)c1NC(=S)NC(C)c1ccccc1 (centres undefined) | -3.6% | 3.98µM* | u | -25.2 | -26.7%
CC(=O)NS(=O)(=O)c1ccc(NS(=O)(=O)c2ccccc2[N+](=O)[O-])cc1 | 11.1% | 3.3% | 7.0% | -10.9 | 9.2%
Cc1cccc(NC(=S)NC(C)C(c2ccccc2)N2CCN(C)CC2)c1C (centres undefined) | -2.5% | 11.2µM* | -7.5% | -5.1 | -46.1%
CCN(CC)P(=O)(Nc1ccc(C)cc1Br)c1ccc(N(C)C)cc1NC(=O)c1ccco1 (centres undefined) | -0.7% | 33.1% | 8.4% | 12.6 | 9.3%
CC(=O)Nc1nnc(-c2ccccn2)o1 | 4.2% | 12.4% | -0.3% | 13.5 | -18.3%
CCCCN(CC)C(=O)c1ccc(Cl)c(Cl)c1 | -0.3% | 19.3% | 5.9% | -3.4 | -38.9%
CCC(C)n1c(=N)c(C(=O)NCc2ccccc2)cc2c(=O)n3cc(C)ccc3nc21 (centres undefined) | -17.5% | x | x | x | x
Cc1ccc([N+](=O)[O-])cc1NC(=S)NC(=O)CC(C)(C)C | -5.7% | 6.31µM* | 22.4µM* | -6.9 | 13.3%
Cn1c(SCc2cccc(F)c2)nc2c([nH]c3ccccc32)c1=O | -23.9% | x | x | x | x
CN(C)CCNC(=O)/C(=C/c1ccc(-c2cccc([N+](=O)[O-])c2)o1)NC(=O)c1ccccc1 | 6.0% | 32.6% | 1.4% | 7.3 | -37.2%
Cc1ccc(C)c(NC(=O)CSc2n[nH]c(-c3ccccn3)n2)c1 | -2.6% | 6.31µM* | u | 12.9 | -7.4%
O=C(CCS(=O)(=O)c1cccs1)Nc1ccc(C(=O)Nc2ccccc2F)cc1 | -0.3% | x | x | x | x
Cc1cc(C)c2c(=O)n(CC(=O)N3CCC(Cc4ccccc4)CC3)sc2n1 | x | u | 3.98µM* | x | x
O=C(NC(=S)Nc1ccc(C(F)(F)F)cc1)c1csnn1 | -2.0% | 7.94µM* | u | 15.7 | -5.7%
Cc1cccc(NC(=O)NCCc2ccc(Cl)cc2)c1 | 4.0% | 14.5% | 17.0%[10 µM] | 23.3 | 21.0%
